Reference: the supplement of paper PMC4466140

Key:
Experiment in all cases: SPOT peptide array binding signal intensity (averaged, normalized) (arbitrary units (background-subtracted, floor 0; scale differs between SH3 domains)); higher = stronger binding of the SH3 domain to the peptide
CaNbp2 = molecular target: CaNbp2
In short: (§1)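 Binding signal is given in arbitrary units that differ between domains and is the normalized, background-subtracted spot intensity averaged across replicates. Each GST-SH3 fusion from one of four yeast species was made in E. coli BL21(DE3), purified on glutathione Sepharose and incubated at 10 μg/ml overnight at 4°C on cellulose-bound synthetic 15-mer peptides in which cysteines were replaced by serines. Detection used anti-GST antibody, an HRP anti-mouse secondary and luminol, followed by imaging and Genespotter quantification.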

CaRvs167 = molecular target: CaRvs167
In short: as §1

CaRvs167-3 = molecular target: CaRvs167-3
In short: as §1

CaSho1 = molecular target: CaSho1
In short: as §1

CaSla1-D1-D2 = molecular target: CaSla1-D1-D2
In short: as §1

CaSla1-D3 = molecular target: CaSla1-D3
In short: as §1

ScAbp1 = molecular target: ScAbp1
In short: as §1

ScBbc1 = molecular target: ScBbc1
In short: as §1

ScBem1-D1 = molecular target: ScBem1-D1
In short: as §1

ScBzz1-D1 = molecular target: ScBzz1-D1
In short: as §1

ScBzz1-D2 = molecular target: ScBzz1-D2
In short: as §1

ScCyk3 = molecular target: ScCyk3
In short: as §1

ScFus1 = molecular target: ScFus1
In short: as §1

ScHof1 = molecular target: ScHof1
In short: as §1

ScHse1 = molecular target: ScHse1
In short: as §1

ScLsb1 = molecular target: ScLsb1
In short: as §1

ScLsb2 = molecular target: ScLsb2
In short: as §1

ScLsb3 = molecular target: ScLsb3
In short: as §1

ScLsb4 = molecular target: ScLsb4
In short: as §1

ScMyo3 = molecular target: ScMyo3
In short: as §1

ScMyo5 = molecular target: ScMyo5
In short: as §1

ScNbp2 = molecular target: ScNbp2
In short: as §1

ScPex13 = molecular target: ScPex13
In short: as §1

ScRvs167 = molecular target: ScRvs167
In short: as §1

ScSho1 = molecular target: ScSho1
In short: as §1

ScSla1-D1-D2 = molecular target: ScSla1-D1-D2
In short: as §1

ScSla1-D3 = molecular target: ScSla1-D3
In short: as §1

SpAbp1-D1 = molecular target: SpAbp1-D1
In short: as §1

SpBbc1 = molecular target: SpBbc1
In short: as §1

SpBzz1-D1 = molecular target: SpBzz1-D1
In short: as §1

SpBzz1-D2 = molecular target: SpBzz1-D2
In short: as §1

SpCyk3 = molecular target: SpCyk3
In short: as §1

SpHof1 = molecular target: SpHof1
In short: as §1

SpHof1-2 = molecular target: SpHof1-2
In short: as §1

SpHof1-3 = molecular target: SpHof1-3
In short: as §1

SpHse1 = molecular target: SpHse1
In short: as §1

SpLsb1 = molecular target: SpLsb1
In short: as §1

SpLsb4 = molecular target: SpLsb4
In short: as §1

SpMyo1 = molecular target: SpMyo1
In short: as §1

SpNbp2 = molecular target: SpNbp2
In short: as §1

SpPex13 = molecular target: SpPex13
In short: as §1

SpRvs167 = molecular target: SpRvs167
In short: as §1

SpSla1-D1-D2 = molecular target: SpSla1-D1-D2
In short: as §1

SpSla1-D3 = molecular target: SpSla1-D3
In short: as §1

KTRLRPAFIQQLWSS
SPOT peptide array binding signal intensity (CaNbp2): 338
SPOT peptide array binding signal intensity (CaRvs167): 17.3
SPOT peptide array binding signal intensity (CaRvs167-3): 2
SPOT peptide array binding signal intensity (CaSho1): 338
SPOT peptide array binding signal intensity (CaSla1-D1-D2): ≤ 0
SPOT peptide array binding signal intensity (CaSla1-D3): 9.5
SPOT peptide array binding signal intensity (ScAbp1): 17
SPOT peptide array binding signal intensity (ScBbc1): 6.25
SPOT peptide array binding signal intensity (ScBem1-D1): 60
SPOT peptide array binding signal intensity (ScBzz1-D1): 29.5
SPOT peptide array binding signal intensity (ScBzz1-D2): 82.5
SPOT peptide array binding signal intensity (ScCyk3): 47
SPOT peptide array binding signal intensity (ScFus1): 170
SPOT peptide array binding signal intensity (ScHof1): 5.75
SPOT peptide array binding signal intensity (ScHse1): 1510
SPOT peptide array binding signal intensity (ScLsb1): ≤ 0
SPOT peptide array binding signal intensity (ScLsb2): ≤ 0
SPOT peptide array binding signal intensity (ScLsb3): 74.5
SPOT peptide array binding signal intensity (ScLsb4): 1.5
SPOT peptide array binding signal intensity (ScMyo3): 10
SPOT peptide array binding signal intensity (ScMyo5): 3.5
SPOT peptide array binding signal intensity (ScNbp2): 121
SPOT peptide array binding signal intensity (ScPex13): 6.25
SPOT peptide array binding signal intensity (ScRvs167): 13
SPOT peptide array binding signal intensity (ScSho1): 431
SPOT peptide array binding signal intensity (ScSla1-D1-D2): 36
SPOT peptide array binding signal intensity (ScSla1-D3): 27.5
SPOT peptide array binding signal intensity (SpAbp1-D1): 54.5
SPOT peptide array binding signal intensity (SpBbc1): 4
SPOT peptide array binding signal intensity (SpBzz1-D1): 170
SPOT peptide array binding signal intensity (SpBzz1-D2): 1
SPOT peptide array binding signal intensity (SpCyk3): 5
SPOT peptide array binding signal intensity (SpHof1): 117
SPOT peptide array binding signal intensity (SpHof1-2): 13.2
SPOT peptide array binding signal intensity (SpHof1-3): 571
SPOT peptide array binding signal intensity (SpHse1): 696
SPOT peptide array binding signal intensity (SpLsb1): ≤ 0
SPOT peptide array binding signal intensity (SpLsb4): 7
SPOT peptide array binding signal intensity (SpMyo1): 3
SPOT peptide array binding signal intensity (SpNbp2): 58.5
SPOT peptide array binding signal intensity (SpPex13): 17
SPOT peptide array binding signal intensity (SpRvs167): 6.67
SPOT peptide array binding signal intensity (SpSla1-D1-D2): ≤ 0
SPOT peptide array binding signal intensity (SpSla1-D3): 8
